Residual activity data for 12 molecules are collected here from ChEMBL document CHEMBL2218924, “A broad activity screen in support of a chemogenomic map for kinase signalling research and drug discovery” (Biochem J, 2013).

In assay [1] the target is Mitogen-activated protein kinase 10 (Homo sapiens) (UniProt P53779). As to conditions: at 10 µM.
Assay [2] concerns the target Vascular endothelial growth factor receptor 2 (Homo sapiens) (UniProt P35968). Particulars: at 1 µM.
For assay [3] the target is unchanged. As to conditions: at 10 µM.
The target of assay [4] is LIM domain kinase 1 (Homo sapiens) (UniProt P53667). As to conditions: at 1 µM.
Assay [5] has the same target. As to conditions: at 10 µM.
Assay [6] has as its target Serine/threonine-protein kinase 10 (Homo sapiens) (UniProt O94804). Particulars: at 1 µM.
Assay [7] has the same target. Particulars: at 10 µM.
Assay [8] has as its target Tyrosine-protein kinase Lck (Homo sapiens) (UniProt P06239). As to conditions: at 1 µM.
The target is the same in assay [9]. As to conditions: at 10 µM.
For assay [10] the target is unchanged. Particulars: at 1 µM. This is another data set of the same source.
For assay [11] the target is unchanged. Particulars: at 10 µM. This is another data set of the same source.
The target of assay [12] is Tyrosine-protein kinase Lyn (Homo sapiens) (UniProt P07948). Particulars: at 1 µM.
For assay [13] the target is unchanged. As to conditions: at 10 µM.
Assay [14] has as its target Mitogen-activated protein kinase 3 (Homo sapiens) (UniProt P27361). Particulars: at 10 µM.
The target of assay [15] is Mitogen-activated protein kinase 1 (Homo sapiens) (UniProt P28482). As to conditions: at 1 µM.
Assay [16] shares this target. As to conditions: at 10 µM.
In assay [17] the target is MAP kinase-activated protein kinase 2 (Homo sapiens) (UniProt P49137). Particulars: at 1 µM.
The target of assay [18] is T1, Serine/threonine-protein kinase STK11 (Homo sapiens) (UniProt Q15831).
T1 sequence (whole entry): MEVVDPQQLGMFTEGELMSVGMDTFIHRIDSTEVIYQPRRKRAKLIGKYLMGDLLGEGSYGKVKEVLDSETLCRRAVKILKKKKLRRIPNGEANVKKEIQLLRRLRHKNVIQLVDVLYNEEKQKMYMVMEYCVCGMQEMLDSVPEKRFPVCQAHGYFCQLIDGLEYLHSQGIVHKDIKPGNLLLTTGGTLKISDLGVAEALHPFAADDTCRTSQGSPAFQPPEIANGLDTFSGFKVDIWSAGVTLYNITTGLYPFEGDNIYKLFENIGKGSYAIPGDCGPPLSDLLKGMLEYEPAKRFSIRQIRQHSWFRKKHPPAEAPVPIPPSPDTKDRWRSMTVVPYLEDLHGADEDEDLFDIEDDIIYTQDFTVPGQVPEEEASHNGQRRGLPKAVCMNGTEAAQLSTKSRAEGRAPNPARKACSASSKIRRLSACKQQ
As to conditions: at 1 µM.

Assay [19] concerns the target T1, Serine/threonine-protein kinase STK11 (Homo sapiens). Particulars: at 10 µM.
Assay [20] concerns the target Mitogen-activated protein kinase 3 (Homo sapiens) (UniProt P27361). Particulars: at 1 µM.

Sequence of Tyrosine-protein kinase Lck (Homo sapiens) (P06239 2-509 limits assumed): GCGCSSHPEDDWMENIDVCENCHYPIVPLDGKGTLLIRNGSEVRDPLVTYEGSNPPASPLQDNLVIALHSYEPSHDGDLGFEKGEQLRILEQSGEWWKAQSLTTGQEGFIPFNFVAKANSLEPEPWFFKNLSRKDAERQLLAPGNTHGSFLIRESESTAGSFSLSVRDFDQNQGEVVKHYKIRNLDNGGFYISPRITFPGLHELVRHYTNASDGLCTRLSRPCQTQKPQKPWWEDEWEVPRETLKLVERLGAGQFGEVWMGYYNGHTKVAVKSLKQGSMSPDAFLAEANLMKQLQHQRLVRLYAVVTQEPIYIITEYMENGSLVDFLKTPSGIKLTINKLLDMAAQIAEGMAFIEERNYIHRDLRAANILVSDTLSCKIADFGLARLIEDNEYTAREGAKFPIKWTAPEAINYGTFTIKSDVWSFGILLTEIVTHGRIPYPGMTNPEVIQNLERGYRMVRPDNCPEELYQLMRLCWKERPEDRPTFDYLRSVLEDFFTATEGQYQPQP
Sequence of Mitogen-activated protein kinase 1 (Homo sapiens) (P28482 whole entry): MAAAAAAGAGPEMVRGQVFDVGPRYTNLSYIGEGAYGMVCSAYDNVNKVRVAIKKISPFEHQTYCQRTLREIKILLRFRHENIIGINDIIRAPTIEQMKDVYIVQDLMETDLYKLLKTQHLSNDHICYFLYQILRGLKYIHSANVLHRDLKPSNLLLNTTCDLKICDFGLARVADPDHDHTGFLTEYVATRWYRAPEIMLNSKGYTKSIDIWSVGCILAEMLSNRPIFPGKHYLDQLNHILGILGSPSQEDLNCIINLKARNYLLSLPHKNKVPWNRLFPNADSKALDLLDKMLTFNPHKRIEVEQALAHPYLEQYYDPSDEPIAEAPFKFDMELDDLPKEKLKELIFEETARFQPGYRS
Sequence of Mitogen-activated protein kinase 10 (Homo sapiens) (P53779 whole entry): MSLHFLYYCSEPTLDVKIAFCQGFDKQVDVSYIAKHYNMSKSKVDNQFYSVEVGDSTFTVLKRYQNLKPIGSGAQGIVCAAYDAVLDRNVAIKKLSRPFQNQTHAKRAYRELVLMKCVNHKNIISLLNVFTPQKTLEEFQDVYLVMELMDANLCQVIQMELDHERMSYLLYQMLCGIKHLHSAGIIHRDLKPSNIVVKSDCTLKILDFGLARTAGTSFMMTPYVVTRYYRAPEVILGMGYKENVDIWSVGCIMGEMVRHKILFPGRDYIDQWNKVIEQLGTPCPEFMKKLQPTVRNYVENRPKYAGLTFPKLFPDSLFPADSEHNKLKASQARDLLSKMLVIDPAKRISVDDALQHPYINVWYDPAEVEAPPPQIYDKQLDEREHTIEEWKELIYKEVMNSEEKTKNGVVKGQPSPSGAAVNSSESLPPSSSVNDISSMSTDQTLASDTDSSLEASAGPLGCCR
Sequence of Vascular endothelial growth factor receptor 2 (Homo sapiens) (P35968 whole entry): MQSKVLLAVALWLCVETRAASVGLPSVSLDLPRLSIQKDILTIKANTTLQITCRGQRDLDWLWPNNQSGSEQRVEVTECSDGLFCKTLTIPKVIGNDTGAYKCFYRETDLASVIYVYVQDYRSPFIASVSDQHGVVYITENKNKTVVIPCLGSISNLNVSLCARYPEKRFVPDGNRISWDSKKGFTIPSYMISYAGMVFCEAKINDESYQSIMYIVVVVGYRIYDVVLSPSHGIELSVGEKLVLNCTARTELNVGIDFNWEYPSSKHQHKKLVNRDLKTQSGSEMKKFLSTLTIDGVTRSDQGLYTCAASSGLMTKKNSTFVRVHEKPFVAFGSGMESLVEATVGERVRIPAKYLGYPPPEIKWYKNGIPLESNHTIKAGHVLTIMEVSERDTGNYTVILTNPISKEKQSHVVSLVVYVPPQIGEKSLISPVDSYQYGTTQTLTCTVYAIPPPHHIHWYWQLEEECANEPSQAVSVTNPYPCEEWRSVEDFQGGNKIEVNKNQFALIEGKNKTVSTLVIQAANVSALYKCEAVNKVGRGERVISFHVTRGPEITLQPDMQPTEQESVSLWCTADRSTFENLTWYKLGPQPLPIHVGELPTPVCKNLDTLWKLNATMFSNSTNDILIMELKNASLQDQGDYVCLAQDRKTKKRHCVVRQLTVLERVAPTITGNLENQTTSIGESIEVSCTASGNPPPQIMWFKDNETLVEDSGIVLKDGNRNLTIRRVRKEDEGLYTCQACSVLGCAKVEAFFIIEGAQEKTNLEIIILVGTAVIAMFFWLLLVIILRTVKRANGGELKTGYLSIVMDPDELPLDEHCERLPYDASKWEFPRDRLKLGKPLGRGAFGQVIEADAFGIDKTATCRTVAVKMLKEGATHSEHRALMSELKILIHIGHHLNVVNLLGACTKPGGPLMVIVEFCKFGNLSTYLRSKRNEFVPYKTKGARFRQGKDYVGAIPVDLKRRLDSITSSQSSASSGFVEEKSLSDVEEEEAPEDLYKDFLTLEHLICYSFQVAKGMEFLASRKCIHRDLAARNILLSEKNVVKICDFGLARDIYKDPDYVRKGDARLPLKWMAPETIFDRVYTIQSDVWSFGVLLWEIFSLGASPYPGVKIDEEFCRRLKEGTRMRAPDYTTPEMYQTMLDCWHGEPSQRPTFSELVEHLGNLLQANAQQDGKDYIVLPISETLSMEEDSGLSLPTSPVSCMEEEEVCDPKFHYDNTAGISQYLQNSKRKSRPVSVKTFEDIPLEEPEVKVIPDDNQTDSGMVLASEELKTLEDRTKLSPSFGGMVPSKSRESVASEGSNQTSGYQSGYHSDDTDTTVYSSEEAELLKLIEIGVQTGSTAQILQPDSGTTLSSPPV
Sequence of Tyrosine-protein kinase Lyn (Homo sapiens) (P07948 2-512 limits assumed): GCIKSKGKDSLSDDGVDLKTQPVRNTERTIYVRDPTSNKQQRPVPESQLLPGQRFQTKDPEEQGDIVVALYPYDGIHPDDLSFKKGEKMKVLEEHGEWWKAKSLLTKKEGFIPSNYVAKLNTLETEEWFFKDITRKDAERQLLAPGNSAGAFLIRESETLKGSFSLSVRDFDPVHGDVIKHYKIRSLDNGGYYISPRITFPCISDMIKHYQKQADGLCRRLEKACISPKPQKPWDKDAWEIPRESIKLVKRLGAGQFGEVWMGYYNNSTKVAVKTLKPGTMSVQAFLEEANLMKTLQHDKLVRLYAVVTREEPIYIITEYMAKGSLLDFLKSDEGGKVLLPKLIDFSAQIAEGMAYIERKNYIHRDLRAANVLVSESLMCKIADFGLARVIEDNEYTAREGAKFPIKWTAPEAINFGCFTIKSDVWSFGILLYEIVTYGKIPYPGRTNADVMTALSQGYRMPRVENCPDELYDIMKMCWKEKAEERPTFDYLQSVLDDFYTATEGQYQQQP
Sequence of Mitogen-activated protein kinase 3 (Homo sapiens) (P27361 whole entry): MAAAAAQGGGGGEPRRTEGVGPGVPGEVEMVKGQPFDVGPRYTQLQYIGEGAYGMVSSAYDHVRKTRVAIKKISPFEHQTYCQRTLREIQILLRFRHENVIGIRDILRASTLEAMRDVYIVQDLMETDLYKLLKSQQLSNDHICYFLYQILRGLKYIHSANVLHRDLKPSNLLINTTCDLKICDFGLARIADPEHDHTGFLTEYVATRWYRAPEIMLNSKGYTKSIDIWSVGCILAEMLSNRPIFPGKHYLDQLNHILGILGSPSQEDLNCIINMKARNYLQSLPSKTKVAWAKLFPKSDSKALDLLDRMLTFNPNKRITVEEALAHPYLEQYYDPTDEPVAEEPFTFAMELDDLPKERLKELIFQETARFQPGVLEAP
Sequence of MAP kinase-activated protein kinase 2 (Homo sapiens) (P49137 whole entry, looked up): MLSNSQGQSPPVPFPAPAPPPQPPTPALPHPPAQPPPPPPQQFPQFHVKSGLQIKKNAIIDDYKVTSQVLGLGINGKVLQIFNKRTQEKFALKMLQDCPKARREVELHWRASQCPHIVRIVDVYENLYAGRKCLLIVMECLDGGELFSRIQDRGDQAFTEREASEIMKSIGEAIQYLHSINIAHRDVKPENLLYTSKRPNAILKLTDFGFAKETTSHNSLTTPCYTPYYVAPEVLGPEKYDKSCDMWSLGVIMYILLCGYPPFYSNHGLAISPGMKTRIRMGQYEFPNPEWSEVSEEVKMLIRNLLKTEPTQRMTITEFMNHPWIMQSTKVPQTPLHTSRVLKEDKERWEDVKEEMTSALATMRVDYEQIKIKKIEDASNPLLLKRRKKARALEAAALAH
Sequence of LIM domain kinase 1 (Homo sapiens) (P53667 whole entry, looked up, the tested form may be a part): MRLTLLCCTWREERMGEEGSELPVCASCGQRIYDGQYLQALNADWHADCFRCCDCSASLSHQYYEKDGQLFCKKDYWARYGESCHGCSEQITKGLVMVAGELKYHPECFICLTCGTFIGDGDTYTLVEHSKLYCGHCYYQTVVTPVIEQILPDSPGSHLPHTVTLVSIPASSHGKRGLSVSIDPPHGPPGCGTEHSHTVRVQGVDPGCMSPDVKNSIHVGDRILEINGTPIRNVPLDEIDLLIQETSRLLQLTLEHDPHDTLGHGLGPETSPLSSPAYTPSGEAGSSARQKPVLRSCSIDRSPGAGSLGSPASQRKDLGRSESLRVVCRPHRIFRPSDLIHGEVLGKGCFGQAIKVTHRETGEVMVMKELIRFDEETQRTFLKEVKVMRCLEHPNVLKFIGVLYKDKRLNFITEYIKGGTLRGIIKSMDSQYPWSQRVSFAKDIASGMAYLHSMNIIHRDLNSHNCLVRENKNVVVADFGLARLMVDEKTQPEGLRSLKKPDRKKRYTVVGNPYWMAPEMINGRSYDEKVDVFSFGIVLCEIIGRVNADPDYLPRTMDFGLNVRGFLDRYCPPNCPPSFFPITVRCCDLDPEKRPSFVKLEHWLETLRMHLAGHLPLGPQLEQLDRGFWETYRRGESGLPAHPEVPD

For the molecule `CCN(CC)C(=O)c1ccc(Nc2nc(OCC3CCCCC3)c3nc[nH]c3n2)cc1`, the residual activity in assay [1] is -4%; in assay [2], 33%; in assay [3], 3%; in [4] it was 39%; in assay [5], 10%; in [6], 45%. Further, the residual activity in [7] is 13%; in assay [8], 10%; in [9] it was 3%; in assay [10], 20%; in assay [11], 7%; in assay [12], 20%. The residual activity in assay [13] was found to be 1%; in assay [14], 29%; in assay [15], 99%; in assay [16], 42%; in [17], 81%.
As to `O=C1NC(=O)c2cc(Nc3ccc(F)cc3)c(Nc3ccc(F)cc3)cc21`, the residual activity was 99% in assay [2]; 61% in assay [3]; 100% in [4]; 91% in assay [5]; 102% in [18]; 93% in assay [19]. Also, the residual activity in assay [6] was 89%; in assay [7], 32%; in assay [8], 103%; in assay [9], 26%; in [10], 77%; in [11], 44%. In addition, the residual activity in [12] stood at 35%; in assay [13], 7%; in [20], 79%; in assay [14], 57%; in assay [15] it was 103%; in [16] it was 99%. Besides, in [17], the residual activity is 90%.
As for `CCC(=O)Nc1ccc2ncnc(Nc3cccc(Br)c3)c2c1`, the residual activity is 37% in [1]; 95% in assay [2]; 75% in assay [3]; 97% in [4]; 76% in assay [5]; 96% in assay [18]. In addition, the residual activity in assay [19] worked out at 96%; in assay [6], 50%; in [7] it was 33%; in [8] it was 79%; in assay [9], 67%; in assay [10], 77%. Moreover, the residual activity in assay [11] amounted to 75%; in assay [12], 28%; in assay [13], 5%; in assay [20], 83%; in assay [14] it was 85%; in assay [15], 93%. For the same molecule, the residual activity in assay [16] stood at 94%; in [17], 88%.
Take `COc1cc2ncc(-c3ccccc3)nc2cc1OC`: the residual activity in assay [1] came out at 79%; in [6] it was 90%; in assay [7], 88%; in assay [9] it was 75%; in assay [10], 86%; in assay [11], 80%. Besides, the residual activity is 67% in assay [12], 58% in assay [13], 89% in [20] and 81% in assay [14].
Turning to `CC(=O)O/N=C1\C(=C2\C(=O)Nc3cc(Br)ccc32)Nc2ccccc21`, the residual activity in assay [1] came out at 61%; in assay [2] it was 67%; in assay [3], 5%; in assay [4], 83%; in [5], 50%; in [18], 98%. The residual activity stood at 92% in assay [19]; 53% in assay [6]; 46% in assay [7]; 16% in [8]; 13% in assay [9]; 63% in assay [10]. Also, the residual activity in assay [11] amounted to 26%; in assay [12], 12%; in [13] it was 4%; in assay [20], 98%; in assay [14], 102%; in assay [15], 105%. Also, the residual activity was 93% in [16] and 87% in assay [17].
On to `CO[C@@H]1[C@H](N(C)C(=O)c2ccccc2)C[C@H]2O[C@]1(C)n1c3ccccc3c3c4c(c5c6ccccc6n2c5c31)C(=O)NC4`, for which the residual activity turned out to be 27% in assay [1]; 3% in [2]; 2% in [3]; 22% in assay [4]; 4% in [5]; 95% in [18]. For the same molecule, the residual activity in assay [19] is 93%; in [6], 21%; in assay [7] it was 9%; in assay [8], 13%; in assay [9], 5%; in [10], 5%. Further, the residual activity came to 6% in assay [11]; 6% in assay [12]; 2% in assay [13]; 75% in assay [20]; 101% in [15]; 98% in [16]. In addition, in assay [17], the residual activity came to 75%.
Consider `CO[C@H]1[C@@H](OC)C[C@H](C)[C@@H](OC)C2=CC(=O)C=C(NC(=O)/C(C)=C/C=C/[C@H](OC)[C@@H](OC(N)=O)/C(C)=C/[C@@H]1C)C2=O`, for which the residual activity is 110% in assay [1]; 97% in assay [2]; 87% in assay [3]; 109% in [4]; 90% in assay [5]; 97% in assay [18]. Also, the residual activity in assay [19] was found to be 90%; in assay [6], 100%; in assay [8], 142%; in [9], 86%; in [10], 93%; in assay [11], 85%. Also, the residual activity in assay [12] came to 85%; in assay [13], 57%; in assay [20], 88%; in [14], 89%; in assay [15] it was 105%; in [16] it was 97%. Also, in [17], the residual activity amounted to 101%.
As to `CN(C)c1ccc(/C=C2\C(=O)Nc3ccccc32)cc1`, the residual activity worked out at 106% in assay [1]; 4% in assay [2]; 3% in assay [3]; 108% in assay [4]; 89% in assay [5]; 94% in assay [18]. Further, the residual activity in assay [19] stood at 102%; in [6], 100%; in assay [7], 77%; in [8], 129%; in assay [9] it was 55%; in assay [10], 83%. The residual activity in assay [11] was 71%; in [12], 86%; in assay [13], 63%; in assay [20] it was 91%; in assay [14], 69%; in [15] it was 107%. The residual activity in assay [16] worked out at 100%; in assay [17], 121%.
In the case of `O=C(Nc1cccc(Nc2cc(Nc3cccc(C(F)(F)F)c3)ncn2)c1)C1CC1`, the residual activity was 52% in assay [1]; 96% in [2]; 75% in assay [3]; 87% in assay [4]; 31% in assay [5]; 102% in assay [18]. For the same molecule, the residual activity in [19] was determined as 96%; in assay [6] it was 92%; in assay [7] it was 57%; in assay [8], 72%; in assay [9] it was 29%; in assay [10], 85%. Moreover, the residual activity in assay [11] worked out at 81%; in assay [12], 62%; in assay [13], 18%; in [20], 96%; in assay [14], 85%; in assay [15] it was 102%. Besides, the residual activity in [16] is 103%; in assay [17] it was 89%.
Regarding `Oc1ccc(Nc2nc(-c3ccc(Cl)cc3)cs2)cc1`, the residual activity in assay [1] is 115%; in [2], 104%; in assay [3] it was 92%; in [4], 102%; in assay [5] it was 102%; in [18], 108%. Also, the residual activity in assay [6] turned out to be 109%; in assay [7], 107%; in [8], 93%; in assay [9], 103%; in [10], 98%; in assay [11], 79%. In addition, the residual activity in assay [12] worked out at 84%; in [13], 56%; in [20], 96%; in assay [14], 81%; in assay [15] it was 114%; in assay [16], 107%. Besides, in assay [17], the residual activity worked out at 108%.
Consider `O=C(O)c1ccc2c3c1cccc3c(=O)n1c3ccccc3nc21`, for which the residual activity was found to be 34% in assay [1]; 41% in assay [2]; 56% in [3]; 101% in [4]; 89% in assay [5]; 107% in [18]. The residual activity in assay [19] was determined as 95%; in assay [6], 60%; in [7] it was 39%; in [8], 83%; in [9] it was 109%; in assay [10] it was 95%. The residual activity was determined as 79% in assay [11]; 96% in assay [12]; 87% in assay [13]; 117% in assay [20]; 77% in assay [14]; 123% in [15]. The residual activity turned out to be 96% in assay [16] and 86% in assay [17].
Take `O=c1c2ccccc2[nH]c(=S)n1CCN1CCC(=C(c2ccc(F)cc2)c2ccc(F)cc2)CC1`: the residual activity was determined as 54% in assay [1]; 103% in assay [2]; 90% in [3]; 119% in assay [4]; 93% in [5]; 123% in [18]. Also, the residual activity is 128% in [19]; 107% in [6]; 97% in [7]; 144% in assay [8]; 107% in [9]; 83% in [10]. The residual activity in assay [11] stood at 65%; in [12], 83%; in [13], 46%; in [20], 88%; in assay [14] it was 61%; in assay [15], 103%. In addition, the residual activity came out at 80% in assay [16] and 97% in assay [17].
